Source: the supplement of paper PMC11417369
Over roughly 25,000 sequences, “ln(normalized median fluorescence intensity)” has its median near 9.7; the highest 2% begin near 11. The list comes from a sample in which the highest values are over-represented; it also holds similar and randomly drawn sequences.

Tested on: PfAP2-HC AP2 domain (GST-tagged)
Experiment: gcPBM binding intensity (ln(normalized median fluorescence intensity)); higher = stronger DNA binding
Procedure, shortened: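 After 1 h on an Agilent 4 × 180k array of primer-extended double-stranded 36-bp intergenic genomic probes and negative controls, bound GST-tagged P. falciparum DNA-binding domains were detected with Alexa488 anti-GST antibody and scanned at 488 nm. The domains had been expressed in E. coli, and binding took place in 1× PBS with 1% milk, 0.2 mg/ml BSA, 0.5% salmon testes DNA and 0.03% Triton X-100. Binding intensity is the highest Masliner-normalised natural-log median intensity across replicate spots of either probe orientation.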

Sequence	gcPBM binding intensity (ln)
CATATATAACAATTCTCACACATAAAAAAAAAAAAT [CACACA_site4564]	9.76
ATCAAATAGAGACACACACACCTAAACATAAAAGAA [CACACA_site7321]	10.6
AATCCTTACAGACACACACACACGAATAAATAAAAA [CACACA_site480]	10.6
GTATATATTTAAACACGTACACAAAACCCAAAAAAT [XGTACX_site8110]	9.95
AATACATACGGACACACACACACATATATATATATA [CACACA_site5884]	11.6
TTTTTCAGATCCTATATAGTATCATATAAATTCCAT [CACACA_negctrl_site56]	9.39
TGCAGTCTGGAGAAAAGTACACAGTATCTGGTAGCT [XGTACX_site2013]	9.58
AAAAAAAACAAACACACACACAAATATTTATATATT [CACACA_site436]	10.5
TTATATGTATATATAGTGCAGAACAAAAGATTATAT [GTGCAC_site9599]	9.7
ATATAATGAATTATTAGAAAATAAAATGAATAAAGT [CACACA_negctrl_site690]	9.87
TATGAAAAAATATATACACACATAATAAAGGTATAT [CACACA_site3737]	9.9
ATAAATATGGAGCACACACACATAAACATACATATA [CACACA_site421]	11.1
TTAATAACAAAATAAACACACATATATAAATACACA [CACACA_site6849]	10.5
AACGCACGAGGACACACACACATATTTATATTTATA [CACACA_site6608]	11.4
ATTTATATGTGGAGCAGTACGCACTCTCACAATTAA [XGTACX_site7252]	9.44
TAAATAAATAAAAAAACACACATATAAATATAAATA [CACACA_site7815]	9.93
TATACAGATGGACACACACACATATATATATATATA [CACACA_site5272]	11
TTTATTTATATAATTACACACATATATACACAAATG [CACACA_site8903]	9.79
TATATATATATATATTGTACTATATAGTATCTTTTT [XGTACX_site1646]	9.78
CATACATACAGACACACACACATATTTATATTTATA [CACACA_site6172]	11.3
TTTTTTTTTTTGATTTGTACACAAAAAAAATATATG [XGTACX_site4547]	9.42
ATGTGTTTCTTCAATTGTACTAAAAGGTATATATTG [XGTACX_site4608]	9.63
ACAAATAAATATTCGCGTACTTATATAATATTACGA [XGTACX_site6428]	9.66

Sequence	gcPBM binding intensity (ln)
TATATATAAAAACACACACACACACCCTATAATTAT [CACACA_site4063]	11.3
CACAGACACGGACACACACACATATATAATATATAT [CACACA_site4495]	10.8
CAATCAAAGAAACACACACACACCTAAACATAAAAG [CACACA_site2756]	11.7
AAAGAACAAATAAAACATAAAATAATATATATAGAT [CACACA_negctrl_site1764]	10.1
AATCCTTACGAACACACACACACGAATAAATAAAAA [CACACA_site6363]	10.8
ACAGTATATTAAAAAATACACACGTATTATATCTAC [CACACA_site2640]	9.83
ATGCATATATTTATGTGTACATATATTTGTAGGGGG [XGTACX_site6063]	11.2
ACAATATGCAAAAAGTGTACACATTCATTTATATAA [XGTACX_site1061]	10.1
AAAAATATAAATGACACACACTTAAAAACAAAGAAA [CACACA_site4540]	10.2
ATACATATATATATATGTACACACATTAATAAAAAA [XGTACX_site6874]	9.89
ATTTATTATATATAGTGTACGTTCTTAATTATAATT [XGTACX_site7480]	9.69
AATGTACCCACACCCACACACAAACAAATATATATA [CACACA_site2751]	10.2
TTTTAATGAAAACACACACACACATATATATATATA [CACACA_site5295]	11.1
TACTAAAACCCATACACACACATATTTATAGTACCA [CACACA_site7484]	10.6
ACCGTGGGAGGACACACACACACACGCACATATATA [CACACA_site6289]	11.1
ACAACAAAAATAAGCACACACAAATATACATACATA [CACACA_site7664]	11.3
TTTATTTATTAATACACACACACACGCCCACAAAAT [CACACA_site6253]	10.5
TACACCCACCCACATACACACACATACACATATATA [CACACA_site8503]	10.8
CAACATTCGTATATCACACATTTGCATGTTGTCAAT [CACACA_site4470]	9.78
TATTACATACCTTATTGTACAAATTATATATTAAAG [XGTACX_site7334]	9.54
AAAAAAAACGGACACACACACATAAATATATATAAA [CACACA_site4260]	11.3
TATATACTCAAACACACACACACATACACAGACATA [CACACA_site5025]	10.7
TCATTTCACGGACACACACACACAATATATTTCCTT [CACACA_site6023]	10.9

Sequence	gcPBM binding intensity (ln)
TTTAAAACCTTACATACACACAAATATATATATATA [CACACA_site677]	10
AATATTGTATATAATAAACACACAATATTAAAAATA [CACACA_site8262]	10.1
CCATAAAAAGGATACACACACACACCGACATATATA [CACACA_site4653]	10.9
AAAACAAATATATTAACACACAAACATATAAACAAA [CACACA_site6052]	10.4
CACACGCACGAACACACACACATATAAATATAAATA [CACACA_site6299]	10.2
TATTAAACTGGACACACACACACACCCATATATAAA [CACACA_site4579]	11.2
ATACTAAAGAAACACACACACATATATATATAGAAT [CACACA_site100]	10.9
AAAAAGAAAAAACTTACACACATATATACCCCCATG [CACACA_site4463]	10.2
CACGCATACGGACACACACACACACCGATATATATA [CACACA_site4521]	11
ACTTGTAAGAAACACACACACACACCGATATATATA [CACACA_site4594]	11.2
ATGGATTATACGTGCACACATATATACAAATAAATA [CACACA_site640]	9.81
AGAAAAAAAAAACACACACACACACCCTCAATATAA [CACACA_site39]	10.5
ATAATAAAAAAAAATGCACACATATATATATATATA [CACACA_site8766]	9.8
CACACTTTATAATGTTGTACGATACATTATACCAAA [XGTACX_site941]	9.67
GGATGTATTTATATGTGTATGTGTTTGGAAATATGT [XGTACX_negctrl_site99]	9.85
TTTTCTAAATATTATAGTACTCTTAATAATATTAAC [XGTACX_site4222]	9.34
ATATAAAGAAATTAATTTTTCAACAATAAAAATATA [CACACA_negctrl_site1262]	9.35
AGTATACACAGACACACACACACATATATATATATA [CACACA_site8510]	10.9
AAGATTTGAAAAAATACACACAATAAAAAAATAAAA [CACACA_site3281]	10.1
TGATAATAAGCATACACACACACACCCAAAAAAAAA [CACACA_site721]	11.2
CATACATATAAACACACACACACACCCACCCACAAA [CACACA_site8059]	10.6
AAAATCACAAGACACACACACACAAAAAAAAAAAAA [CACACA_site6791]	11.5
TGTATGTTTATTTATCGTACATATATATATATATAT [XGTACX_site7315]	10.1

Sequence	gcPBM binding intensity (ln)
CTAAAACAATAAATCACACATACATAGGATAATATA [CACACA_site4247]	9.81
ATTCTATATGTTACATAAACCTATATTTTTTTTTTT [CACACA_negctrl_site860]	9.58
TAAAATATAAAACACACACACATATATATATATATT [CACACA_site224]	10.3
ACATATATATTTATATGTACATATATTTATATATAT [XGTACX_site7469]	9.64
AAGTATTACAACCACACACACACCTATATATTATAT [CACACA_site4158]	10.6
TACATATACATATACACACACACACCCAAATAAATA [CACACA_site1344]	10.5
AAATAGCCAAAAATCATGCACACCTAAAAAAAAAAA [CACACA_site2572]	9.77
CACAGATAAATTAACACACACACACCCATATATATA [CACACA_site3960]	10.5
TTAAAAAAAAAACACACACACATACCCATATATATA [CACACA_site5768]	10.4
TATATATTAAAACACACACACATATATATATATATA [CACACA_site3787]	10.1
GTTTTCATCCAAAAAAGTACATTTATTTTTATACGA [XGTACX_site1039]	9.39
ACTTGACACGGACACACACACATATATAAAAAAAAA [CACACA_site4576]	10.5
TATTTATGCACGCGTGCACACACATATGAAAAAAGG [CACACA_site9090]	9.87
AATACACGCAGACACACACACACACGCACATATATA [CACACA_site6447]	10.8
GTTAATTGAAGATTCACACATAAATATATATATAAT [CACACA_site5482]	9.61
ATTATTATACACAAATGTACATGTGAATTTTTTTTC [XGTACX_site6982]	9.63
ATTCTTTTAAACAGTACACACACACCGATATATATA [CACACA_site8213]	10.7
TTTATTAAACTTGACACACACACACCCACATATATA [CACACA_site760]	10.2
ATGATATATAGACACACACACATATTTATATACATT [CACACA_site6404]	10.9
TACATATATAAAAAAACACACACATATATATATATA [CACACA_site8315]	9.93
AAAAAAAAAAAAAACACACACAACACCCATACCTTA [CACACA_site3621]	11.2
